In the supplement of paper PMC6555819:

What was measured:
Test in all cases: PBM binding z-score (relative to random genomic background probes); higher = stronger binding; sequences stand for … in GC…GCGATTGACAGCGTAGAATGAAGG
[1] = test system: RARb homodimer (NR concentration 270 nM)
Summary of the method: (§1)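 The probes on custom Agilent 4×180K protein-binding microarrays were double-stranded, with 34-nt variable regions bearing direct-repeat seeds, single-nucleotide variants, half-site ablations and random human genomic background sequences. Incubation lasted 1 h with ligand-free nuclear receptor dimers in PBS pH 7.4, 2% milk, 0.02% Triton X-100, 1 mM DTT, 0.2 mg/mL BSA and 0.4 mg/ml salmon testes DNA. Antibodies against each partner (one per run) detected bound dimers, and fluorescence scans were regression-normalized. Binding z-scores take the random background probes as reference.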

[2] = test system: RARg:RXRa (NR concentration 270 nM, RXRa partner concentration 90 nM)
Summary of the method: as §1

[3] = test system: RARg homodimer (NR concentration 270 nM)
Summary of the method: as §1

[4] = test system: RXRa DBDmut IVT, anti-RXR (DBD mutation: RXRa K156A/R161A, NR concentration 90 nM)
Summary of the method: as §1

[5] = test system: RXRa homodimer (NR concentration 180 nM)
Summary of the method: as §1

[6] = test system: THRa:RXRa (NR concentration 90 nM, RXRa partner concentration 90 nM)
Summary of the method: as §1

[7] = test system: THRa homodimer (NR concentration 90 nM)
Summary of the method: as §1

[8] = test system: VDR homodimer (NR concentration 270 nM)
Summary of the method: as §1

| Sequence | PBM binding z-score [1] | PBM binding z-score [2] | PBM binding z-score [3] | PBM binding z-score [4] | PBM binding z-score [5] | PBM binding z-score [6] | PBM binding z-score [7] | PBM binding z-score [8] |
| --- | --- | --- | --- | --- | --- | --- | --- | --- |
| ATATGTAGGTTAACGGTCATTCAGGTTGGTTCGC | 2.72 | 2.13 | 2 | 1.34 | 1.88 | 1.62 | 0.747 | 1.84 |
| TGTGAAAGTTCAAAGGTAACGTAAGTATCCACAC | 3.75 | 5.88 | 5.56 | 4.17 | 7 | 3.13 | 0.137 | 3.9 |
| CCTTACGGGTCACTCACAGGTTATAGCATTTGGA | 3.65 | 5.9 | 4.5 | 2.04 | 4.75 | 3.07 | 0.529 | 1.28 |
| ACAGACAGGTGATTGAAGGTAACTCAGCTGGACG | -0.184 | 0.204 | 0.419 | -0.0738 | 0.195 | 1.92 | -0.247 | -0.308 |
| ATCGCTAGGTAAAGTTCAGTGAAAGATCGATAGA | 2.03 | 1.75 | 1.86 | 0.79 | 1.03 | 0.617 | -0.888 | 1.49 |
| CGTCCAAGGTCAAGGTCAGTAAAAGAGACTCGAA | 4.79 | 6.66 | 7.87 | 3.57 | 6.53 | 4 | 3.52 | 3.34 |
| AGTCAAAGTTTACTAGGTAACGTAAGATTCAGCT | 0.795 | 0.885 | 1.46 | 1.44 | 0.16 | 0.591 | -0.0944 | 0.294 |
